Assay results published in ChEMBL document CHEMBL4513216, “Probing the Open Global Health Chemical Diversity Library for Multistage-Active Starting Points for Next-Generation Antimalarials” (ACS Infect Dis, 2020).
The campaign covered roughly 69,000 compounds. About 8,600 (12%) showed an effect of 50% or more. What follows is part of a selection rich in strong results, with near analogues and random picks from the rest.

These molecules were tested on Plasmodium berghei (assay: Screen against P. berghei liver stage (PbLuc), transformed with Luciferase, at 10uM). Settings: tested at 10 uM.
Type: functional, HepG2

Compound	INHIBITION [%]
CC(C)Cc1noc(-c2ccc(NCc3noc(C(C)C)n3)nc2)n1	-26
CC(CNCc1ccncc1)Oc1ccccn1 (stereo unspecified)	-52.1
COCCN(Cc1cnn(C)c1)CC1CCN(C(C)C)CC1	33.7
Cn1c(=NC(=O)CSCC(=O)Nc2nccs2)sc2ccccc21	32.8
COc1cccc2c1N(CC(=O)Nc1ccc(Cl)cn1)CCC2	33.1
Cn1cc(CN2CC[C@H]3O[C@@H](COCc4cccnc4)CC[C@H]32)cn1	3.11
Cc1occc1C(=O)N1CCO[C@H]2[C@H](OCc3cccnc3)CC[C@@H]21	34.4
c1cc(CN2CCOCC3(C2)CN(Cc2nccs2)CCO3)ccn1 (stereo unspecified)	34.4
O=C(c1cnccn1)N1CCCC2(CCN(Cc3cccnc3)C2)C1 (stereo unspecified)	-19.5
COC[C@]1(O)CCN(Cc2cnc(N(C)C)nc2)CC1(C)C	-28.9
CSc1ccc(NC(=O)Cn2cc(NC(C)=O)cn2)cc1	33.7
Cc1ccc(=O)n(CC2(O)CCN(Cc3cccs3)CC2)n1	-20.2
CCC[C@H]1CN(c2nc(CO)cs2)C[C@@H]1NC(=O)C1(COC)CC1	69.7
Cc1csc(N2CCN(C(=O)C(C(C)C)n3cncn3)CC2)n1 (stereo unspecified)	17.4
CCc1ncc2c(n1)CN(CC(=O)Nc1cc(C)on1)CC2	-7.31
O=C(c1coc(COc2cccc3cnccc23)n1)N1CCSCC1	74.9
Cc1ccc(-c2csc(N)c2C#N)c(C)c1	40.9
COc1cc(CN2CCC3(CC(Nc4ccncn4)C3)C2)cc(OC)c1 (stereo unspecified)	44.1
CCNC(=O)[C@@H]1CCCN1[C@@H](C(=O)NC)c1ccccc1	-1.12

Compound	INHIBITION [%]
CC(C)Oc1ccccc1C1CC(=O)Nc2c1cnn2C (stereo unspecified)	-31.6
CCc1ncc2c(n1)CN(C(C)C(=O)Nc1ccc(Cl)cn1)CC2 (stereo unspecified)	48.2
COc1cnc(C2(O)CCN(C(=O)c3cccnc3)CC2)c(OC)n1	60.8
Cc1ccc(CNC(=O)CNCC2CCN(CCO)CC2)s1	10.6
CC(C)c1noc(C(C)N2CCC(c3nc4ccccc4[nH]3)CC2)n1 (stereo unspecified)	36.5
Clc1ccc(-c2nc(CN3CCCC3Cn3cncn3)co2)cc1 (stereo unspecified)	-24.2
CN(CC(O)C(F)(F)F)C(=O)Nc1cccc(Cn2cccn2)c1 (stereo unspecified)	13.8
CCc1ccc(C(=O)N2CCN(Cc3ccc(F)cc3)CC2)s1	68.5
COC(=O)CN1CCN(c2nc3c(s2)c(C)nn3C)C(C)C1=O (stereo unspecified)	52.9
Cc1nc(C(=O)N2C[C@@H]3CN(S(C)(=O)=O)CCO[C@@H]3C2)cs1	58.5
Cc1ocnc1C(=O)Nc1ccc(-c2nnc(N(C)C)o2)cc1	-128
COc1cccc(CSC=C2Nc3ccccc3S(=O)(=O)N2)c1	27.7
O=S(=O)(c1cccc(F)c1)N1CCCCC1c1ccn[nH]1 (stereo unspecified)	27.8
CC(c1ccco1)N(C)C(=O)NCCOc1ccc(C#N)cc1 (stereo unspecified)	5.94
CCc1nccn1C1CCCN(C(=O)c2ccc3[nH]cnc3c2)C1 (stereo unspecified)	3.16
FC(F)(F)C1CCc2nnc(CNCc3ccsc3)n2C1 (stereo unspecified)	37
CNC(=O)CCc1cc(C)nc(C2CCN(CC(=O)N(C)C)CC2)c1	23.3
COc1ccccc1CNC(Cc1cccs1)c1nc(C)c(C)s1 (stereo unspecified)	55.6
Cc1ccc(C(=O)NC2CCCN(S(C)(=O)=O)C2)c(=O)[nH]1 (stereo unspecified)	19.7

Compound	INHIBITION [%]
CC1=C(C#N)C(=O)NC(=O)/C1=C\c1c(C)[nH]n(-c2ccc(C)cc2)c1=O	47.1
CCCOc1ccc(CN)c(OC(F)F)c1	45.2
O=C(NC[C@H]1CCCC[C@H]1O)c1cccc2[nH]c(-c3ccco3)nc12	23.3
CCOc1ccnc(N2CCN(C(=O)c3ccn(C)c(=O)c3)CC2)n1	4.71
Cc1cccc(NC(=O)Cn2ncc(SCC(N)=O)c(Cl)c2=O)c1C	50.5
COc1ccnc(N2CCN(C(=O)CN3CCOCC3)CC2)n1	31.9
O=C1CC(c2cccc(Cl)c2)c2snc(C(=O)O)c2N1 (stereo unspecified)	55.7
Cc1cc(C)n(C2CN(CC(=O)NC(C3CC3)C3CC3)C2)n1	17.4
O=S(=O)(C1CC1)N1CC[C@@H](OCC2CC2)[C@@H]1Cc1ccncc1	47.5
COC(=O)C(C)N(Cc1cc(=O)n(C)c(=O)n1C)C1CC1 (stereo unspecified)	-37.1
CC(C)c1ccc(C(N)c2cccs2)cc1 (stereo unspecified)	75.6
Cn1ccnc1-c1ccc(NCCC2COc3ccccc3O2)nn1 (stereo unspecified)	34
C1CCC(NCC2(N3CCOCC3)CCSC2)C1 (stereo unspecified)	30.8
COCC1CN(c2ccncn2)Cc2cnn(CC3CCCC3)c21 (stereo unspecified)	19.5
CCCS(=O)(=O)N1CCC2(CN(c3cnn(C)c3)C(=O)CN2C)C1 (stereo unspecified)	21.6
CN(CC(=O)N1CC(C)(C)[C@](O)(C2CC2)C1)Cc1ccncc1	41.5
COCCCN1CC2(CCN(Cc3ncc[nH]3)CC2)CC1=O	28.7
CSc1ccc(NS(=O)(=O)c2cnn(C)c2)cn1	1.81
